Screens (PubChem)
Compounds with a hit are over-represented: about 5.4% of the library has one in this group of screens.
ALR inh = inhibitors of human sulfhydryl oxidase ALR | purified ALR, DTT oxidation, H2O2 HRP-luminol luminescence | inhibition, % (concentration not given with the values) | actives 3.8% (n = 290,000) | AID 485317;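 active means mean replicate inhibition above about 79%, with every replicate also reaching it, limit read from the data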
Target sequence (P55789 whole entry, looked up): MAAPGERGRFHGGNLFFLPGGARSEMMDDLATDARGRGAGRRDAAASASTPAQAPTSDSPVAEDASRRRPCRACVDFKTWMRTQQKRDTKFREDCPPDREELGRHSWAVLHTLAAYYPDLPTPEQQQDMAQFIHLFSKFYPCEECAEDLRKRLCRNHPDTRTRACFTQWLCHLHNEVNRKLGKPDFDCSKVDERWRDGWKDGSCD
APOBEC3G inh = blocks human APOBEC3G single-stranded DNA deamination. Q9HC16. recombinant A3G, ssDNA deamination FAM/TAMRA fluorescence. inhibition, % at 20 µM. actives 0.28% (n = 330,000);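 active means inhibition of at least 40% at 20 µM, with no more than 30% in the related APOBEC3A deaminase screen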;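 further: plate controls were DMSO wells with A3G for no effect and wells lacking A3G enzyme for full effect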
Target sequence (Q9HC16 whole entry, looked up): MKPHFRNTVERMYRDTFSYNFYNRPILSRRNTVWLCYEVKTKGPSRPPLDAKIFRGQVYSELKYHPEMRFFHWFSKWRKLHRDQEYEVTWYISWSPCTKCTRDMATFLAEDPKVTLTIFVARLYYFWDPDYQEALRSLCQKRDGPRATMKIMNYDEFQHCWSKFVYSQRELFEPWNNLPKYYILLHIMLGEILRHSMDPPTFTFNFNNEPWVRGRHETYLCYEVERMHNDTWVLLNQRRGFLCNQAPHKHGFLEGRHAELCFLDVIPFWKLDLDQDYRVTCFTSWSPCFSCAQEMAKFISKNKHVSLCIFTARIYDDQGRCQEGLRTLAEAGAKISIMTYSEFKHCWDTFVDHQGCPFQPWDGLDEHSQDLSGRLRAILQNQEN
aDG glyco act = alpha-DG glycosylation activation; activation, % at 10 µM; AID 624168; actives 0.22% (n = 360,000); Pro5-aDG cells, alpha-DG glycosylation AlphaScreen (IIH6); 0% Pro5, 100% B10-LARGE cell signal;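 active means activation of at least 8% versus controls, or a plate z-score of at least 8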;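 further: Pro5 are CHO cells carrying HIG-tagged alpha-DG that lacks glycosylation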
PHOSPHO1 inh = PHOSPHO1 (human) inhibition. actives 1.1% (n = 290,000). inhibition, % at 13.3 µM. recombinant PHOSPHO1, absorbance phosphatase assay. Q8TCT1; in the data active means inhibition above about 60%
APOBEC3A inh = human APOBEC3A DNA deaminase inhibition; P31941; recombinant A3A, FAM/TAMRA ssDNA deamination fluorescence; inhibition, % at 20 µM; actives 0.41% (n = 330,000); AID 493011;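 active means at least 40% inhibition at 20 µM here, with at most 30% in a related deaminase screen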;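 further: plate controls were A3A with DMSO for no effect and wells lacking A3A enzyme for full effect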
rCAG binder-1 = r(CAG) repeat RNA binding; inhibition, % at 3 µM; actives 1.3% (n = 370,000); TO-PRO-1 dye displacement fluorescence;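 active means inhibition above the plate cutoff, the mean of all test compounds on that plate plus 3 SD, cut at about 35% in these data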;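 further: 0% = DMSO alone and 100% = 100 µM mitoxantrone as full dye displacement; higher means more dye released from RNA so lower well fluorescence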
rCAG binder conf = r(CAG) RNA repeat binding, confirmation. shares compounds with rCAG binder-1. TO-PRO-1 dye displacement fluorescence. inhibition, % at 3 µM. actives 70% (n = 4,300);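 active means inhibition above a per-plate cutoff, the mean inhibition of sample wells plus 3 SD, cut at about 35% in these data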;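 further: loss of TO-PRO-1 fluorescence as compound displaces dye from 1x1 AA loop RNA; 0% = DMSO only wells and 100% = 100 µM mitoxantrone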
DNA CAG counter = counter-screen for rCAG RNA binders: DNA CAG dye complex inhibitors | inhibition, % at 3 µM | AID 652068 | d(CAG) DNA oligo TO-PRO-1 dye displacement, fluorescence | shares compounds with rCAG binder-1 | actives 94% (n = 4,300);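 active means inhibition above its plate's cutoff, the mean test-well inhibition plus 3 SD, cut at about 4.8% in these data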;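 further: 0% = DNA dye mix with DMSO and 100% = 100 µM mitoxantrone; hits displace the dye from DNA and so lower well fluorescence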
DNA CAG DR = DNA CAG dye complex inhibition, dose response counter-screen; DNA CAG/GTC duplex TO-PRO-1 dye displacement fluorescence; actives 20% (n = 250); shares compounds with rCAG binder-1; AID 686960; IC50, µM; in the data active means IC50 below about 10 µM
dCAG DNA bind = DNA CAG dye complex inhibition, late stage dose response. IC50, µM. actives 80% (n = 30). shares compounds with rCAG binder-1. d(CAG) DNA duplex TO-PRO-1 dye displacement, fluorescence
rCAG binder-2 = molecules binding r(CAG) RNA repeats, late stage dose response; shares compounds with rCAG binder-1; r(CAG) RNA TO-PRO-1 dye displacement, fluorescence; IC50, µM; actives 100% (n = 30); AID 720651
* = called active by the depositor; i = inactive; / = not tested or not shown. Unless noted, how the calls were made is not given here.

SMILES	ALR inh	APOBEC3G inh	aDG glyco act	PHOSPHO1 inh	APOBEC3A inh	rCAG binder-1	rCAG binder conf	DNA CAG counter	others
O=C(O)COc1ccccc1/C=C1\SC(=S)N(NC(=O)c2ccccc2O)C1=O	63	-7	0	/	-1	61*	42*	10*
CCOC(=O)CN1C(=O)[C@]2(OCCC=C[C@H]2C)c2cc(OC)ccc21	/	/	/	/	/	-2	/	/
COC(=O)[C@]12C[C@H](CC(=O)N3CCN(C(=O)c4ccco4)CC3)C(=O)N(Cc3ccc4c(c3)OCO4)C1=C[C@H](C(C)(C)C)O[C@@H]2C	/	/	/	/	/	3	/	/
O=C(COC(=O)c1c2c(nc3ccccc13)/C(=C/c1cccc([N+](=O)[O-])c1)CCC2)NC1CCS(=O)(=O)C1 (configuration not stated)	-11	-6	0	-14	-5	9	/	/
O=C(CCCCCN1C(=O)C2C3C=CC(C3)C2C1=O)Nc1cc(F)cc(F)c1 (configuration not stated)	/	/	/	/	/	0	/	/
CCOC(=O)[C@]12CCCC=C1N(Cc1ccc(OC)cc1)C(=O)[C@@H]2CC(=O)N1CCN(C(=O)C2CC2)CC1	/	/	/	/	/	0	/	/
CC(C)(C)C(=O)c1c(N)[nH]c(C(=O)c2ccccc2)c1-c1ccc(C(F)(F)F)cc1	/	/	0	/	/	4	/	/
COc1ccc(OC)c(NC(=O)CSc2sc3c(O)cc(=O)[nH]c3c2C#N)c1	-18	-1	0	16	21	48*	22	10*
O=C(CN1C(=O)S/C(=C\c2cccs2)C1=O)Nc1ccc(C(=O)O)c(O)c1	43	/	0	38	/	67*	40*	10*
CCC/C(=C1/c2ccccc2C(=O)N1c1ccccc1)c1c(C)noc1C	/	/	/	/	/	1	/	/
CCOC(=O)[C@@]12CCCC=C1N(CCc1ccc(Cl)cc1)C(=O)[C@H]2CC(=O)N1CCCC1	/	/	/	/	/	6	/	/
Cc1ccc(S(=O)(=O)/N=C2/NC(=O)/C(=C\c3ccccc3)S2)cc1	99*	5	1	/	4	83*	76*	36*
NNC(=O)c1cc2ccccc2cc1NS(=O)(=O)c1ccccc1	/	-9	0	/	-8	54*	14	5.0*
COc1ccc(OC)c(/C=C2\Oc3cc(OCC(=O)N4CC(O)C[C@H]4C(=O)O)ccc3C2=O)c1 (some centres not stated)	/	-3	1	13	0	42*	33	5.9*
O=[N+]([O-])c1ccccc1C=Nn1c(-c2cc(-c3ccccc3)n[nH]2)n[nH]c1=S	/	/	/	/	/	47*	53*	19*
O=C(CNC(=O)c1cccc(F)c1)OCC(=O)N1CCN(C(=O)c2ccco2)CC1	/	-7	0	39	-8	0	/	/
Cc1ccc(S(=O)(=O)N2[C@@H](c3ccc(C(C)(C)C)cc3)C(C(=O)O)=CC[C@H]2c2cccs2)cc1	/	-8	0	/	-6	81*	73*	34*	DNA CAG DR=9.5*
O=C(CSc1nc2sc3c(c2c(=O)n1-c1ccc(Cl)cc1)CCC3)Nc1ccc(C(=O)O)cc1	/	/	/	/	/	58*	52*	22*
CCc1nnc(NS(=O)(=O)c2ccc(NC(=O)COc3ccc(Cl)c(C)c3)cc2)s1	1	-3	0	-18	4	78*	70*	32*	DNA CAG DR=i;dCAG DNA bind=3.5*;rCAG binder-2=1.3*
Cc1nn(CCc2nn[nH]n2)c2nc(-c3ccccc3)cc(C(F)(F)F)c12	2	-5	0	32	1	44*	25	3
CN(CC(=O)Nc1ccc(F)cc1)C(=O)c1cc(-c2ccco2)nc2ccccc12	9	55	0	/	82	30	/	/
COc1cc(/C=C(\C#N)C(=O)Nc2ccccc2C(=O)O)cc(Cl)c1OC	15	-4	0	13	2	47*	77*	41*
CCOc1ccc(-c2csc(NC(=O)CSCC(=O)O)n2)c2ccccc12	44	-5	1	-26	-3	63*	70*	25*	DNA CAG DR=i;dCAG DNA bind=5.5*;rCAG binder-2=1.7*
Nc1ccc(S(=O)(=O)Nc2nccs2)cc1N=Nc1ccccc1[N+](=O)[O-]	/	/	0	/	/	68*	81*	48*
OC(c1ccccc1)c1nc(-c2cccs2)cs1 (configuration not stated)	/	/	0	/	/	0	/	/
SMILES	ALR inh	APOBEC3G inh	aDG glyco act	PHOSPHO1 inh	APOBEC3A inh	rCAG binder-1	rCAG binder conf	DNA CAG counter	others
COC(=O)[C@]12C[C@H](CC(=O)N3CCOCC3)C(=O)N(CCC3=CCCCC3)C1=C[C@H](COCc1ccccc1)O[C@@H]2C	/	/	/	/	/	1	/	/
C=CCN(CC#CC1=CCCCC1)Cc1ccc(OC)cc1OC	/	/	/	/	/	-3	/	/
CCOc1ccc(Cc2c(C)[nH]c3ccc(C(=O)O)cc3c2=S)cc1	-2	-1	0	-113	16	36*	32	7.6*
O=C(NCc1ccco1)c1ccccc1-c1nc(-c2ccc(F)cc2)no1	2	2	0	0	3	-4	/	/
COc1cc(C)ccc1S(=O)(=O)NC(=O)C1(C)CCN1C(=O)c1ccc(C2CCCCC2)cc1 (configuration not stated)	/	/	0	/	/	40*	38*	8.3*
CC(C)CNC(=O)OCc1cn(Cc2ccccc2Cl)nn1	/	/	/	/	/	-1	/	/
CCOC(=O)C1=C(C(=O)OCC)C2N(Cc3ccc(C#N)cc3)c3ccccc3[C@@]23C[C@@H](C(=O)OC)N(S(=O)(=O)c2ccccc2C)C3=N1 (some centres not stated)	/	/	/	/	/	15	/	/
CCc1nnc(NS(=O)(=O)c2ccc(NCc3cc(Cl)cc(Cl)c3O)cc2)s1	70	-5	0	58	-1	70*	37*	9.5*
COC(=O)N1C[C@H](OCc2ccc3c(c2)OCO3)[C@H]2C[C@@H]1c1ccccc1O2	/	/	/	/	/	1	/	/
COc1ccc2[nH]cc(C(C)c3c[nH]c4ccccc34)c2c1 (configuration not stated)	/	/	/	/	/	8	/	/
Cc1ccc(Nc2c(-c3ccc(C)o3)nc3cnccn23)cc1	/	19	0	3	1	5	/	/
COc1cc(/C=N/NS(=O)(=O)c2ccc3ccccc3c2)ccc1OCc1ccc(C(=O)O)cc1	/	-3	0	-10	4	48*	40*	11*
COc1ccc2[nH]c(C(=O)O)c(CCN3C(=O)c4ccc(C(=O)O)cc4C3=O)c2c1	-23	-5	0	9	-3	1	/	/
